System: Vero E6 infected with SARS-CoV-2
Assay: inhibition of SARS-CoV-2 cytopathic effect; higher = more antiviral protection, active = above 15
Details: 48 h

Measured: inhibition of SARS-CoV-2 cytopathic effect

Cc1cn(C[C@H](N)C(=O)O)c(=O)n(Cc2ccsc2C(=O)O)c1=O
inactive: 1 nM 1.18% | 8.33 nM 1.91% | 100 nM -1.21% | 833.33 nM 0.03% | 10000 nM 2.18%

O=C(NNC(=O)c1ccc(CNS(=O)(=O)c2ccc(F)c(Cl)c2)cc1)c1ccccc1
inactive: 1 nM -1.42% | 8.33 nM -1.3% | 100 nM 3.13% | 833.33 nM 0.57% | 10000 nM -0.76%

O=C(N[C@H]1CN2CCC1CC2)c1ccc(Cl)cc1
inactive: 1 nM 1.35% | 8.33 nM 0.97% | 100 nM 1.21% | 833.33 nM 0.86% | 10000 nM 1.51%

C#C[C@]1(O)CC[C@H]2[C@@H]3CCc4cc(OC)ccc4[C@H]3CC[C@@]21C [mestranol]
inactive: 1 nM 0.06% | 8.33 nM 0.82% | 100 nM 0.83% | 833.33 nM 0.76% | 10000 nM -0.67%

Clc1ccccc1CN1CCc2sccc2C1 [ticlopidine]
inactive: 1 nM -1.31% | 8.33 nM -0.14% | 100 nM 0.36% | 833.33 nM 1.94% | 10000 nM -1.5%

CC(C)(C)C(=O)/C(=N/c1ccc(Cl)cc1)NNc1ccc(Cl)cc1
inactive: 1 nM 1.8% | 8.33 nM -0.69% | 100 nM 1.03% | 833.33 nM 0.66% | 10000 nM -7%

CNC1CCCN(c2c(F)cc3c(=O)c(C(=O)O)cn(C4CC4)c3c2OC)C1 (stereo not given) [balofloxacin]
inactive: 1 nM -2.96% | 8.33 nM 0.66% | 100 nM 1.91% | 833.33 nM 1.72% | 10000 nM 2.43%

CC(C)c1cc(-c2ccc(F)c3ccccc23)nc(N)n1
inactive: 1 nM 0.6% | 8.33 nM 1.62% | 100 nM -1.61% | 833.33 nM -3.71% | 10000 nM -2.34%

O=C(O)Cc1ccc(OCc2ccccc2)c(Cl)c1 [benzofenac]
inactive: 1 nM -0.05% | 8.33 nM 4.15% | 100 nM 1.74% | 833.33 nM 1.88% | 10000 nM 0.27%

C[C@]12CC[C@H]3[C@@H](CCC4=CC(=O)CC[C@@H]43)[C@@H]1CC[C@@H]2O [Nandrolone]
inactive: 1 nM -1.64% | 8.33 nM -1.9% | 100 nM -1.06% | 833.33 nM 1.95% | 10000 nM -0.94%

CCOc1cn(-c2ccc(F)cc2C)nc1C(=O)Nc1ccc(Oc2ccnc3cc(OC)c(OC)cc23)c(F)c1
inactive: 1 nM -0.58% | 8.33 nM -1.4% | 100 nM -1.89% | 833.33 nM 0.24% | 10000 nM -1.4%

Cc1n[nH]c2ccc(-c3cncc(OC[C@@H](N)Cc4ccccc4)c3)cc12
inactive: 1 nM 1.18% | 8.33 nM 0.14% | 100 nM 4.58% | 833.33 nM 4.63% | 10000 nM -13.2%

O=c1c(-c2ccc(O)cc2)coc2cc(O)ccc12 [daidzein]
inactive: 1 nM 0.46% | 8.33 nM 0.3% | 100 nM 0.05% | 833.33 nM -0.66% | 10000 nM -1.03%

NS(=O)(=O)c1cc2c(cc1Cl)NC(C(Cl)Cl)NS2(=O)=O (stereo not given) [trichlormethiazide]
inactive: 1 nM -3.15% | 8.33 nM -5.19% | 100 nM -10.5% | 833.33 nM -3.29% | 10000 nM -8.52%

CCOC(=O)c1cc(C#N)c(N2CCC(C(=O)NS(=O)(=O)Cc3ccccc3)CC2)nc1C
inactive: 1 nM 3.08% | 8.33 nM 2.38% | 100 nM 0.44% | 833.33 nM 1.19% | 10000 nM -2.86%

O=C(O)c1cc2occc2[nH]1
inactive: 1 nM -2.55% | 8.33 nM -2.94% | 100 nM -2.08% | 833.33 nM -2.97% | 10000 nM -2.87%

CC(=O)N(OCc1ccccc1)[C@@H]1c2cc(C#N)ccc2OC(C)(C)[C@H]1O
inactive: 1 nM -4.41% | 8.33 nM -2.98% | 100 nM -6.3% | 833.33 nM 2.7% | 10000 nM 2.53%

COc1cc2c(cc1OC(C)C)[C@H](c1ccc(Cl)cc1)N(c1ccc(N(C)C[C@H]3CC[C@H](N4CCN(C)C(=O)C4)CC3)cc1)C(=O)C2
inactive: 1 nM -0.21% | 8.33 nM 1.25% | 100 nM 2.45% | 833.33 nM 2.4% | 10000 nM 2.39%

COc1ccccc1Oc1c(NS(=O)(=O)c2ccc(C(C)(C)C)cc2)nc(-c2ncccn2)nc1OCCO [bosentan]
inactive: 1 nM -0.62% | 8.33 nM 1.39% | 100 nM 1.79% | 833.33 nM -3.3% | 10000 nM -1.84%

— the supplement of paper PMC13380429
